Test results published in PubChem BioAssay (Tox21).
Results filed as inconclusive are left out. The source made the active and inactive calls. Unless noted, the call rests on the fitted dose curve; in most records, active means well fitted curve in the direction sought with a large enough effect in the repeat runs; inconclusive means weak or mixed curves; inactive means no such curve, though single readings can be large; an effect the other way counts as inactive or inconclusive.

Columns and labels:
[1] = qHTS assay to identify small molecule antagonists of the glucocorticoid receptor (GR) signaling pathway - cell viability counter screen (AID 720693); further: nearly all actives have a fitted effect of over 55% in size
[2] = qHTS assay for identifying genotoxic compounds that show differential cytotoxicity against isogenic chicken DT40 cell lines with known DNA damage response pathways - wild type cell line (AID 743012); further: nearly all actives have a fitted effect of over 60% in size
Method in brief: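 CellTiter-Glo luminescence readout of viability in wild type DT40 cells after 40 h compound exposure at 37 C/5% CO2; 300 cells/well; reagent incubated 30 min at room temperature before reading.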

[3] = qHTS assay for identifying genotoxic compounds that show differential cytotoxicity against isogenic chicken DT40 cell lines with known DNA damage response pathways - Rev3 mutant cell line (AID 743014); further: nearly all actives have a fitted effect of over 55% in size
[4] = qHTS assay for identifying genotoxic compounds that show differential cytotoxicity against isogenic chicken DT40 cell lines with known DNA damage response pathways - Rad54/Ku70 mutant cell line (AID 743015); further: nearly all actives have a fitted effect of over 60% in size
[5] = qHTS assay to identify small molecule antagonists of the androgen receptor (AR) signaling pathway - cell viability counter screen (AID 743033; further: nearly all actives have a fitted effect of over 45% in size)
[6] = qHTS assay to identify small molecule antagonists of the thyroid receptor (TR) signaling pathway - cell viability counter screen (AID 743064); further: nearly all actives have a fitted effect of over 50% in size
Method in brief: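 In rat pituitary GH3.TRE-Luc reporter cells co-exposed to compound and 1 nM T3 for 23.5 h, cytotoxicity was assessed with CellTiter-Fluor in the same wells, read by fluorescence.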

[7] = qHTS assay to identify small molecule antagonists of the thyroid receptor (TR) signaling pathway (AID 743065); further: series mostly up to about 70 µM; nearly all actives have a fitted effect of over 55% in size
Method in brief: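 Antagonism measured as loss of luciferase signal in GH3 cells stably carrying a TRE-luciferase reporter, co-treated with compound and T3 (1 nM final) for 23.5 h at 37 C. Viability was read in the same well by CellTiter-Fluor.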

[8] = test system: thyroid hormone receptor (rat, GH3 cells); assay: qHTS assay to identify small molecule agonists of the thyroid receptor (TR) signaling pathway (AID 743066; calls by dose curve)
[9] = target: Estrogen receptor (Homo sapiens) (UniProt P03372); assay: qHTS assay to identify small molecule antagonists of the estrogen receptor alpha (ER-alpha) signaling pathway (AID 743069; active means well fitted curve in the direction sought with a large enough effect in the signal ratio in the repeat runs, not every such curve was filed as active; the % refers to the signal ratio)
Chain of Estrogen receptor (Homo sapiens) (P03372 whole entry, looked up): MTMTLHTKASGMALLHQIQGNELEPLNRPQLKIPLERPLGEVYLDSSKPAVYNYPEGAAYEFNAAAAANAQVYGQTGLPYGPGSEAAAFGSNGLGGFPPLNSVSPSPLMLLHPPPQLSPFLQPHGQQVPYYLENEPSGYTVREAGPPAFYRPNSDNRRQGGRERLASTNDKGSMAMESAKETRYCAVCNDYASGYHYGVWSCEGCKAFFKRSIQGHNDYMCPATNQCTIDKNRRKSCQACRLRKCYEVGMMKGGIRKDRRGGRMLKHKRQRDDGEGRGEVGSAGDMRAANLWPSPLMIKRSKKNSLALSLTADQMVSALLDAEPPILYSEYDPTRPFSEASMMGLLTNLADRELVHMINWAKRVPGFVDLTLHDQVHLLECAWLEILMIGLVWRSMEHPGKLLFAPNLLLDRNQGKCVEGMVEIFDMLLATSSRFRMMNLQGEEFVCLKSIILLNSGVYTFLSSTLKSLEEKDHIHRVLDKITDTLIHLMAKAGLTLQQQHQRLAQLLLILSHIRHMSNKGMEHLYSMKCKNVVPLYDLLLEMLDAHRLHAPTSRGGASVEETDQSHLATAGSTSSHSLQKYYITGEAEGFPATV
Method in brief: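 Antagonist mode: compounds in DMSO were co-added with 17beta-estradiol to ER-alpha-bla HEK293 cells (2% charcoal-stripped serum) and left 18 h at 37C. Reporter inhibition was measured as FRET fluorescence after 2 h LiveBLAzer substrate at room temperature.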

[10] = target: Estrogen receptor (Homo sapiens) (UniProt P03372); assay: qHTS assay to identify small molecule agonists of the estrogen receptor alpha (ER-alpha) signaling pathway (AID 743075; calls by dose curve;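 further: HEK293 GripTite cells with ER-alpha and UAS-driven beta-lactamase reporter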)
[11] = target: Estrogen receptor (Homo sapiens) (UniProt P03372); assay: qHTS assay to identify small molecule agonists of the estrogen receptor alpha (ER-alpha) signaling pathway using the BG1 cell line (AID 743079); further: nearly all actives have a fitted effect of over 20% in size
[12] = qHTS assay to identify small molecule antagonists of the estrogen receptor alpha (ER-alpha) signaling pathway using the BG1 cell line (AID 743080; calls by dose curve;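 further: BG1 cells stimulated with 17beta-estradiol alongside compound; series mostly up to about 70 µM; nearly all actives have a fitted effect of over 25% in size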)
Method in brief: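 Luminescence from a 4×ERE-luciferase reporter in BG1-Luc-4E2 cells served as read-out. Cells, pre-cultured 5 days in stripped-serum phenol-red-free medium, were exposed to compound with 17beta-estradiol co-stimulation for 21.5 h at 37 C.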

[13] = qHTS assay to identify small molecule antagonists of the estrogen receptor alpha (ER-alpha) signaling pathway using the BG1 cell line - cell viability counter screen (AID 743081);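 further: compound given together with 17beta-estradiol as the ER stimulus; series mostly up to about 70 µM; nearly all actives have a fitted effect of over 45% in size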
[14] = target: Aromatase (Homo sapiens) (UniProt P11511); assay: qHTS assay to identify aromatase inhibitors (AID 743083); further: series mostly up to about 70 µM; nearly all actives have a fitted effect of over 55% in size
Chain of Aromatase (Homo sapiens) (P11511 whole entry, looked up): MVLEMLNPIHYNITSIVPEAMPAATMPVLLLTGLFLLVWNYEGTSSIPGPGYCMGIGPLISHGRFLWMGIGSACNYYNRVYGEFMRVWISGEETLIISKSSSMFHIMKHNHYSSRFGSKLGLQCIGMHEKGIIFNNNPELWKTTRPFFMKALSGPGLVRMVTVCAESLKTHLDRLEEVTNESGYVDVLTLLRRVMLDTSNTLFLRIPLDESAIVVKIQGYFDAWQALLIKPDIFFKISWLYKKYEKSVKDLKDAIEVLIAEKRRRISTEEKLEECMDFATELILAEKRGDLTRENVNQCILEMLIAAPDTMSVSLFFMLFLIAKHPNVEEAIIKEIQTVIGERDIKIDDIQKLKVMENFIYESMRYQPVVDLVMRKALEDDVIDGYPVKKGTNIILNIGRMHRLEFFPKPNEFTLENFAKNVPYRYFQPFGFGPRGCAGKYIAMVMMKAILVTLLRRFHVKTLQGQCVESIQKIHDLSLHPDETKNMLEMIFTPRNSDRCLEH

[15] = qHTS assay to identify aromatase inhibitors - cell viability counter screen (AID 743084)
[16] = qHTS assay to identify small molecule antagonists of the androgen receptor (AR) signaling pathway using the MDA cell line - cell viability counter screen (AID 743041; further: nearly all actives have a fitted effect of over 45% in size)
Method in brief: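 Viability read by CellTiter-Fluor fluorescence in the same wells as the antagonist screen, added after 15.5 h of a 16 h, 37C exposure. Human breast carcinoma MDA-kb2 AR-luc cells, compounds co-dosed with agonist R1881.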

[17] = qHTS assay to identify small molecule antagonists of the estrogen receptor alpha (ER-alpha) signaling pathway - cell viability counter screen (AID 743074; calls by dose curve;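 further: HEK293 cells carrying ER-alpha-UAS-bla reporter stimulated with 17beta-estradiol; nearly all actives have a fitted effect of over 45% in size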)
[18] = target: Androgen receptor (Homo sapiens) (UniProt P10275); assay: qHTS assay to identify small molecule agonists of the androgen receptor (AR) signaling pathway (AID 743036; active means well fitted activation curve with a large enough effect in the signal ratio in the repeat runs, with a control signal flat, not every such curve was filed as active; the % refers to the signal ratio)
Chain of Androgen receptor (Homo sapiens) (P10275 whole entry, looked up): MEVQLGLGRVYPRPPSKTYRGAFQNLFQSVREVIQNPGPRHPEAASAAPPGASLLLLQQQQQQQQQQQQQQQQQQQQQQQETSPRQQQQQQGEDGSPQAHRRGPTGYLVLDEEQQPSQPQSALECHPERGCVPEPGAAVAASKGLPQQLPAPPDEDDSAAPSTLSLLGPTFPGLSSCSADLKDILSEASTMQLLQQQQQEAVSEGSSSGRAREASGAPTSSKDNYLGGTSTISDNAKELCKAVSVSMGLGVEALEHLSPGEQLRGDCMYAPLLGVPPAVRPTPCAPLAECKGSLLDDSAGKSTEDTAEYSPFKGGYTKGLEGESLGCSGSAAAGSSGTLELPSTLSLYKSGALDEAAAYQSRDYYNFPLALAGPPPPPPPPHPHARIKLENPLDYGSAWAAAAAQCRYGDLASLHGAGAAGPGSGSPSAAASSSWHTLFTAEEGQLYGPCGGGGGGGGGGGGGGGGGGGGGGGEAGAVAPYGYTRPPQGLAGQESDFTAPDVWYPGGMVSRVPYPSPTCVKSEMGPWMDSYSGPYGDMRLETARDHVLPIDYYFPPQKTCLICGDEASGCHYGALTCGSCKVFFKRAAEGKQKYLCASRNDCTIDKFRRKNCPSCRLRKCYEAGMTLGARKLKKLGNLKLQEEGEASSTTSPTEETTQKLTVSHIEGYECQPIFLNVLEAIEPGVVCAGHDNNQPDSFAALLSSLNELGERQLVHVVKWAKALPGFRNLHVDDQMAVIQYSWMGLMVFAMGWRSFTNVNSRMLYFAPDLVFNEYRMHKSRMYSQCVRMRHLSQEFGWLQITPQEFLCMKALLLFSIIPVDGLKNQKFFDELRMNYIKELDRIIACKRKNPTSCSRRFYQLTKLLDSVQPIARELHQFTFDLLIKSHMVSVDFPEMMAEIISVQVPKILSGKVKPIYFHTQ
Method in brief: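 Cell-based FRET reporter assay: HEK293 line with a UAS-beta-lactamase construct, compounds added in DMSO, 16 h exposure at 37C, then 2 h substrate step at room temperature and fluorescence intensity read.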

[19] = target: Androgen receptor (Homo sapiens) (UniProt P10275); assay: qHTS assay to identify small molecule agonists of the androgen receptor (AR) signaling pathway using the MDA cell line (AID 743040; further: nearly all actives have a fitted effect of over 20% in size)
Method in brief: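 Luciferase agonist assay: 16 h compound exposure at 37C without CO2 in MDA-kb2 AR-luc cells, whose MMTV promoter responds to both AR and GR. Luminescence measured after 30 min room-temperature incubation with ONE-Glo.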

[20] = target: Androgen receptor (Homo sapiens) (UniProt P10275); assay: qHTS assay to identify small molecule antagonists of the androgen receptor (AR) signaling pathway (AID 743035; active means well fitted inhibition curve with a large enough effect in the signal ratio in the repeat runs, not every such curve was filed as active; the % refers to the signal ratio)
Method in brief: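 AR-bla HEK293 reporter cells; 4 h settle at 37C/5% CO2; compound + R1881 agonist, 16 h at 37C; LiveBLAzer B/G FRET substrate 2 h RT; fluorescence intensity read. qHTS format.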
On the % scale 0 is the no-effect control and ±100 the full control effect.

CC(=O)C1C(=O)C=C(C)OC1=O (configuration not stated)
inactive: outcome [1] | Potency [2] | Potency [3] | Potency [4] | outcome [5] | Potency [6] | Potency [7] | outcome [8] | outcome [9] | Potency [10] | Potency [11] | outcome [12] | Potency [13] | outcome [14] | Potency [15]

O=C1c2ccccc2C(=O)c2cc(Cl)ccc21
inactive: viability change, negative = cytotoxic [1] -1.8% [at 7.04 µM] | activity change, negative = cytotoxicity [2] 8.37% [at 8.52 µM] | activity, negative = cytotoxicity [3] 3.55% [at 8.53 µM] | activity change, negative = cytotoxicity [4] 2.51% [at 8.55 µM] | activity change, negative = cytotoxicity [5] 5.05% [at 7.04 µM] | viability change, negative = cytotoxic [16] -1.61% [at 8.47 µM] | activity, negative = inhibition [7] 31.6% [at 8.44 µM] | activation [8] 1.1% [at 8.08 µM] | activity, negative = inhibition [9] -4.44% [at 6.71 µM] | activity, negative = cytotoxicity [17] -11.1% [at 6.72 µM] | activation [10] -3.38% [at 6.71 µM] | activity change, negative = inhibition [12] 1.09% [at 8.47 µM] | activity change, negative = cytotoxicity [13] 5.98% [at 8.47 µM] | activity, negative = inhibition [14] 23.3% [at 8.47 µM] | activity change, negative = cytotoxicity [15] 7.6% [at 8.47 µM]

COc1c2occc2c(OC)c2c(=O)cc(C)oc12
inactive: outcome [1] | Potency [2] | Potency [3] | Potency [4] | outcome [5] | Potency [16] | Potency [6] | Potency [7] | outcome [8] | Potency [13] | outcome [14] | Potency [15]

C=C(C)C1CC=C(C)C(=O)C1 (configuration not stated)
inactive: outcome [1] | Potency [2] | Potency [3] | Potency [4] | outcome [5] | Potency [7] | outcome [8] | outcome [17] | Potency [13] | outcome [14] | Potency [15]

C=Cc1ccc(C(C)(C)C)cc1
inactive: outcome [1] | Potency [2] | Potency [3] | Potency [4] | outcome [5] | Potency [6] | Potency [7] | outcome [8] | outcome [17] | Potency [13] | outcome [14] | Potency [15]

CC(C)(CO)C(O)C(=O)NCCCO (configuration not stated)
inactive: outcome [1] | Potency [2] | Potency [3] | Potency [4] | outcome [5] | Potency [16] | outcome [9] | outcome [17] | Potency [10] | Potency [11] | outcome [12] | Potency [13] | outcome [14] | Potency [15]

COc1ccc(CCO)cc1
inactive: outcome [1] | Potency [2] | Potency [3] | Potency [4] | outcome [18] | Potency [19] | Potency [16] | Potency [6] | Potency [7] | outcome [8] | outcome [17] | Potency [13] | outcome [14] | Potency [15]

O=C1OCCO1
inactive: outcome [1] | Potency [2] | Potency [3] | Potency [4] | outcome [5] | Potency [16] | Potency [7] | outcome [8] | outcome [9] | outcome [17] | Potency [10] | Potency [11] | outcome [12] | Potency [13] | outcome [14] | Potency [15]

Cc1ccc(C(=O)O)cc1[N+](=O)[O-]
inactive: outcome [1] | Potency [2] | Potency [3] | Potency [4] | outcome [20] | Potency [19] | Potency [6] | Potency [7] | outcome [8] | outcome [9] | outcome [17] | Potency [10] | Potency [11] | outcome [12] | Potency [13] | outcome [14] | Potency [15]

N#Cc1ccccc1O
inactive: outcome [1] | Potency [2] | Potency [3] | Potency [4] | outcome [5] | Potency [16] | Potency [6] | Potency [7] | outcome [8] | outcome [17] | Potency [10] | Potency [11] | outcome [12] | Potency [13] | outcome [14] | Potency [15]

CN(C)CCCO[C@@H]1[C@H]2OC(C)(C)O[C@H]2O[C@@H]1C(O)CO (some centres not stated)
inactive: outcome [1] | Potency [2] | Potency [3] | Potency [4] | outcome [5] | Potency [16] | Potency [7] | outcome [8] | outcome [9] | outcome [17] | Potency [10] | Potency [11] | outcome [12] | Potency [13] | outcome [14] | Potency [15]

CC1=NN(c2ccc(S(=O)(=O)O)cc2)C(=O)C1
inactive: outcome [1] | Potency [2] | Potency [3] | Potency [4] | outcome [5] | Potency [16] | Potency [6] | Potency [7] | outcome [8] | outcome [17] | Potency [13] | outcome [14] | Potency [15]

CC(C)=CCC[C@@](C)(O)[C@H]1CC=C(C)CC1
inactive: outcome [1] | Potency [2] | Potency [3] | Potency [4] | outcome [5] | Potency [6] | Potency [7] | outcome [8] | outcome [17] | Potency [13] | outcome [14] | Potency [15]

CCn1cc(C(=O)O)c(=O)c2cnc(N3CCCC3)nc21
inactive: outcome [1] | Potency [2] | Potency [3] | Potency [4] | outcome [5] | Potency [16] | Potency [6] | Potency [7] | outcome [8] | outcome [17] | Potency [13]

CCCCSCCCC
inactive: outcome [1] | Potency [2] | Potency [3] | Potency [4] | outcome [5] | Potency [16] | Potency [6] | Potency [7] | outcome [8] | outcome [17] | Potency [13] | outcome [14] | Potency [15]

CCC(=O)CC
inactive: outcome [1] | Potency [2] | Potency [3] | Potency [4] | outcome [5] | Potency [16] | Potency [6] | Potency [7] | outcome [8] | outcome [17] | Potency [13] | outcome [14] | Potency [15]

OC[C@@H](O)C(O)[C@@H](O)CO (some centres not stated)
inactive: outcome [1] | Potency [2] | Potency [3] | Potency [4] | outcome [5] | Potency [16] | Potency [7] | outcome [8] | Potency [13] | outcome [14] | Potency [15]

O=C(CCCCC(=O)Nc1c(I)cc(I)c(C(=O)O)c1I)Nc1c(I)cc(I)c(C(=O)O)c1I
inactive: outcome [1] | Potency [2] | Potency [3] | outcome [5] | Potency [16] | Potency [6] | Potency [7] | outcome [8] | outcome [9] | outcome [17] | Potency [10] | Potency [11] | outcome [12] | outcome [14] | Potency [15]

CC(C)Cn1cnc2c1c(=O)n(C)c(=O)n2C
inactive: outcome [1] | Potency [2] | Potency [3] | outcome [5] | Potency [16] | Potency [6] | Potency [7] | outcome [8] | outcome [9] | outcome [17] | Potency [10] | Potency [11] | outcome [12] | Potency [13] | outcome [14] | Potency [15]

CC(=O)CC(=O)Nc1ccc(C)cc1C
inactive: outcome [1] | Potency [2] | Potency [3] | outcome [5] | outcome [20] | outcome [18] | Potency [19] | Potency [16] | Potency [6] | Potency [7] | outcome [8] | outcome [17] | Potency [13] | outcome [14] | Potency [15]
